In all, about 39,000 compounds went through this assay and about 3,300 (8.5%) were called active. The entries come from a sample that favours actives as a whole.
test system: HepG2; experiment: cytotoxicity call (relative viability < 0.9); details: 10 µM

Compound | cytotoxicity call
Cc1ccc(S(=O)(=O)Nc2cccc3c2O[C@H](CN(C)C(=O)Nc2cccc4ccccc24)[C@@H](C)CN([C@@H](C)CO)C3=O)cc1 | active
Oc1ccc(C=Cc2cc(O)cc(O)c2)cc1 | inactive
COCC(=O)Nc1ccc2c(c1)OC[C@H](C)N(C(=O)Cc1ccccn1)C[C@H](C)[C@H](OC)CN(C)C2=O | inactive
CN1CCN(C(=O)C[C@H]2CC[C@H]3[C@@H](COc4ccc(NC(=O)C5CCOCC5)cc4C(=O)N3C)O2)CC1 | inactive
O=C(C[C@H]1CC[C@@H](NC(=O)c2cnccn2)[C@@H](CO)O1)NCc1ccccc1F | inactive
COCCN1C[C@H]2[C@@H](OC)CCN(S(=O)(=O)c3cn(C)cn3)[C@H]2C1 | inactive
CC1=CC(=O)N(c2ccn(C)n2)C1=O | inactive
Cc1cc(=O)[n+]2cccc(O)c2[nH]1 | inactive
Cc1noc(C)c1NC(=O)Nc1ccc2c(c1)C(=O)N([C@H](C)CO)C[C@H](C)[C@H](CN(C)C(=O)Nc1ccc(C(F)(F)F)cc1)OCCCC[C@H](C)O2 | inactive
C[C@@H]1CN([C@H](C)CO)C(=O)c2cccc(NC(=O)Nc3ccc(F)cc3)c2O[C@H]1CN(C)Cc1ccc(-c2ccccc2)cc1 | active
C=C(CO)C(=O)O[C@@H]1[C@H]2C(=C)C(=O)O[C@@H]2[C@H]2O[C@]2(C)CC/C=C(/C(=O)OC)[C@H]1OC(C)=O | active
Cc1noc(C)c1NC(=O)N(C)C[C@H]1OCCCC[C@H](C)Oc2ccc(NC(=O)NC3CCCCC3)cc2C(=O)N([C@@H](C)CO)C[C@@H]1C | inactive
Cc1ccc(S(=O)(=O)Nc2cccc3c2O[C@H](CN(C)C(=O)Nc2cccc4ccccc24)[C@H](C)CN([C@H](C)CO)C3=O)cc1 | inactive
C[C@@H]1CN([C@H](C)CO)C(=O)c2cc(NS(=O)(=O)c3ccc(Cl)cc3)ccc2O[C@@H](C)CCCCO[C@H]1CN(C)Cc1ccc(C(F)(F)F)cc1 | active
COc1ccc(NC(=O)N(C)C[C@@H]2OCCCC[C@@H](C)Oc3ccc(NS(=O)(=O)c4ccc(C)cc4)cc3C(=O)N([C@@H](C)CO)C[C@@H]2C)cc1 | inactive
CCCCCCCCCCCCCCCCCCCCCCO | active
Cc1ccc(S(=O)(=O)Nc2ccc3c(c2)CC(=O)N([C@H](C)CO)C[C@@H](C)[C@H](CN(C)S(=O)(=O)c2cn(C)cn2)O3)cc1 | inactive
CC(C)NC(=O)N(C)C[C@H]1Oc2c(NS(=O)(=O)c3cn(C)cn3)cccc2C(=O)N([C@@H](C)CO)C[C@@H]1C | inactive
COc1ccc(S(=O)(=O)Nc2cccc3c2O[C@H](CN(C)C(=O)Nc2cccc4ccccc24)[C@H](C)CN([C@H](C)CO)C3=O)cc1 | inactive
C[C@@H]1CN([C@@H](C)CO)C(=O)c2cc(NC(=O)CCN3CCOCC3)ccc2O[C@@H]1CN(C)Cc1ccncc1 | inactive
C[C@@H]1CCCCO[C@@H](CN(C)CC2CC2)[C@H](C)CN([C@@H](C)CO)C(=O)c2cc(NS(=O)(=O)c3ccc(Cl)cc3)ccc2O1 | inactive
C[C@@H]1CCCCO[C@H](CN(C)Cc2ccccc2)[C@@H](C)CN([C@H](C)CO)C(=O)c2cc(NC(=O)Nc3ccc(F)cc3)ccc2O1 | inactive
C[C@@H]1CN([C@H](C)CO)C(=O)c2cc(NS(=O)(=O)c3ccccc3)ccc2O[C@@H](C)CCCCO[C@@H]1CN(C)C(=O)C1CCCCC1 | inactive
Cc1noc(C)c1NC(=O)N(C)C[C@H]1OCCCC[C@@H](C)Oc2ccc(NS(=O)(=O)c3ccccc3)cc2C(=O)N([C@@H](C)CO)C[C@@H]1C | inactive
C[C@H](CO)N1C[C@H](C)[C@@H](CN(C)Cc2ccc(Cl)c(Cl)c2)OCCCC[C@H](C)Oc2ccc(NC(=O)Nc3ccc4c(c3)OCO4)cc2C1=O | inactive
COc1ccc(NC(=O)Nc2ccc3c(c2)C(=O)N([C@@H](C)CO)C[C@H](C)[C@H](CN(C)Cc2ccc(-c4ccccc4)cc2)O3)cc1 | inactive

Compound | cytotoxicity call
CC(N)(Cc1ccc(O)c(O)c1)C(=O)O (stereo unspecified) [listing 1 of 2 here] | active
C[C@H]1CCCCO[C@@H](CN(C)C(=O)Nc2cccc3ccccc23)[C@@H](C)CN([C@@H](C)CO)C(=O)c2cc(NS(=O)(=O)c3ccc(Cl)cc3)ccc2O1 | inactive
CC1=C(C(=O)O)N2C(=O)[C@@H](NC(=O)[C@H](N)c3ccc(O)cc3)[C@H]2SC1 | inactive
C[C@H]1CN([C@@H](C)CO)C(=O)c2cc(NC(=O)NC3CCCCC3)ccc2O[C@H]1CN(C)C(=O)Nc1cccc2ccccc12 | active
C[C@@H]1CC[C@@]2(OC1)O[C@H]1C[C@H]3[C@H]4C[C@@H](O)[C@H]5C[C@@H](O[C@@H]6O[C@H](CO)[C@H](O[C@@H]7O[C@H](CO)[C@@H](O)[C@H](O[C@@H]8OC[C@@H](O)[C@H](O)[C@H]8O)[C@H]7O[C@@H]7O[C@H](CO)[C@@H](O[C@@H]8O[C@H](CO)[C@@H](O)[C@H](O)[C@H]8O)[C@H](O)[C@H]7O)[C@H](O)[C@H]6O)[C@H](O)C[C@]5(C)[C@@H]4CC[C@]3(C)[C@H]1[C@@H]2C | active
CC(CO)(CO)NS(=O)(=O)c1ccccc1 | inactive
COc1ccc(CNC(=O)C[C@@H]2CC[C@@H]3[C@@H](COc4ccc(NC(=O)C5CC5)cc4C(=O)N3C)O2)cc1 | inactive
C[C@H]1CN([C@@H](C)CO)C(=O)c2cc(NC(=O)CCC(F)(F)F)ccc2O[C@H]1CN(C)Cc1ccc(C(F)(F)F)cc1 | inactive
Cc1ccc(S(=O)(=O)N(C)C[C@H]2OCCCC[C@@H](C)Oc3ccc(NC(=O)Nc4c(C)noc4C)cc3C(=O)N([C@H](C)CO)C[C@H]2C)cc1 | inactive
CC(N)(Cc1ccc(O)c(O)c1)C(=O)O (stereo unspecified) [listing 2 of 2 here] | inactive
COc1ccc(CNS(=O)(=O)N(C)C)cc1 | inactive
C[C@@H]1CN([C@@H](C)CO)C(=O)c2cc(Br)cnc2O[C@@H]1CN(C)S(=O)(=O)c1ccccc1 | inactive
CC(C)CC#Cc1ccc2c(c1)O[C@@H](CN(C)C(=O)c1ccncc1)[C@H](C)CN([C@@H](C)CO)S2(=O)=O | inactive
C[C@@H]1CN([C@H](C)CO)C(=O)c2cccc(NC(=O)C3CCOCC3)c2O[C@@H]1CN(C)S(=O)(=O)c1ccccc1 | inactive
C[C@@H]1CCCCO[C@@H](CN(C)Cc2ccc(Cl)c(Cl)c2)[C@@H](C)CN([C@@H](C)CO)C(=O)c2cc(NS(=O)(=O)c3ccc(Cl)cc3)ccc2O1 | active
Cc1noc(C)c1NC(=O)Nc1cccc2c1O[C@@H](CN(C)Cc1ccc(-c3ccccc3)cc1)[C@@H](C)CN([C@H](C)CO)C2=O | inactive
COc1cccc(C#Cc2cnc3c(c2)C(=O)N([C@@H](C)CO)C[C@@H](C)[C@H](CN(C)C(=O)C2CCC2)O3)c1 | inactive
C[C@@H]1CN([C@H](C)CO)C(=O)Cc2cc(NC(=O)Nc3cccc4ccccc34)ccc2O[C@@H]1CN(C)Cc1ccc(C(=O)Nc2ccccc2N)cc1 | inactive
O=C(/C=C/c1ccc(O)c(O)c1)O[C@H]1[C@H](O)C[C@](O)(C(=O)O)C[C@H]1OC(=O)/C=C/c1ccc(O)c(O)c1 | inactive
C[C@@H]1CN([C@@H](C)CO)C(=O)c2cc(NC(=O)Nc3cccc4ccccc34)ccc2O[C@@H]1CN(C)Cc1ccncc1 | inactive
O=C(C[C@@H]1C[C@@H]2c3cc(NC(=O)Nc4ccc(C(F)(F)F)cc4)ccc3O[C@@H]2[C@@H](CO)O1)NC1CCCCC1 | inactive
CCSc1nc(-c2ccc(C)cc2)cc(C(F)(F)F)c1C#N | inactive
C[C@@H]1CN([C@@H](C)CO)C(=O)Cc2cc(NS(=O)(=O)c3cccs3)ccc2O[C@H]1CN(C)S(=O)(=O)c1ccc(F)cc1 | inactive
C[C@H](CO)N1C[C@H](C)[C@@H](CN(C)C(=O)Nc2ccc(C(F)(F)F)cc2)Oc2ccc(NC(=O)Nc3ccc(C(F)(F)F)cc3)cc2CC1=O | active
O=C(C[C@@H]1C[C@@H]2c3cc(NC(=O)NC4CCCC4)ccc3O[C@@H]2[C@H](CO)O1)NCc1ccc(-c2ccccc2)cc1 | inactive
